Data taken from PubChem BioAssay AID540321 (Johns Hopkins Ion Channel Center, 2011).

These molecules were tested against Inward rectifier potassium channel 2 (Mus musculus) (UniProt P35561) (assay: Kir2.1 channel inhibition, specificity check, SAR follow-up, selectivity assay for KCNK9 inhibitor project, cell-based, FluxOR thallium flux, CRC round 2 (AID 540321)). Settings: Kir2.1-expressing cells; series mostly up to 30 µM; fluorescence ratio, lower = inhibition: at the top concentration;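 active means Inhibition of the Kir2.1 potassium channel over 30% at some tested dose, plus a fitted dose response curve; inactive means no Kir2.1 inhibition at any dose, or no curve fitted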.
Chain of Inward rectifier potassium channel 2 (Mus musculus) (P35561 whole entry, looked up): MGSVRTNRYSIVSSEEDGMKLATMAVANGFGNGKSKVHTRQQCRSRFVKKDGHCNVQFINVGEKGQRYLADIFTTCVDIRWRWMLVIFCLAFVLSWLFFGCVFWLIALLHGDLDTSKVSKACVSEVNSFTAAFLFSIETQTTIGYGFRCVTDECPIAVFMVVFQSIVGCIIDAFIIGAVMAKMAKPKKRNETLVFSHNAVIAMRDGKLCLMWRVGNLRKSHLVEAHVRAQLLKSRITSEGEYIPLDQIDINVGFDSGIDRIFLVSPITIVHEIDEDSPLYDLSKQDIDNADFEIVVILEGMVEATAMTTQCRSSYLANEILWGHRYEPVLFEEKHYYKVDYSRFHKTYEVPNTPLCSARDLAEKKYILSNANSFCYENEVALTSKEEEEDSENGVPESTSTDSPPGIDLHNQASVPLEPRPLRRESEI

Fluorescence ratio, lower = inhibition, inactive:
Cc1cccc(C(=O)Nc2cccc(NC(=O)c3ccc(C(F)(F)F)cc3)c2)c1 1.6, COc1cccc(C(=O)Nc2cccc(NC(=O)c3ccccc3)c2)c1 1.59, COc1cccc(OC)c1C(=O)Nc1cccc(NC(=O)c2cccc(C)c2)c1 1.74, COc1ccc(C(=O)Nc2cccc(NC(=O)c3ccccc3)c2)cc1 1.37, CCOc1ccccc1NC(=O)c1cccc(NC(=O)c2ccccc2Cl)c1 1.21, COc1ccccc1C(=O)Nc1cccc(NC(=O)c2ccccc2OC(F)(F)F)c1 1.79, CCOc1ccccc1NC(=O)c1cccc(NC(=O)c2ccccc2OC)c1 1.95, CCOc1ccccc1NC(=O)c1cccc(NC(=O)c2ccccc2)c1 1.82, CC(C1CC2CCC1C2)n1c(-c2ccoc2)n[nH]c1=S (stereo not given) 1.15, Cc1cccc(C(=O)Nc2ccccc2NC(=O)c2ccccc2)c1 1.62, S=c1[nH]nc(-c2ccco2)n1CC1CCCCC1 1.26, CC(C1CC2CCC1C2)n1c(-c2ccco2)n[nH]c1=S (stereo not given) 1.39, Cc1cccc(C(=O)Nc2cccc(NC(=O)c3cccc(C)c3)c2)c1 1.81, CCOc1ccccc1NC(=O)c1cccc(NC(=O)c2cccc(C(F)(F)F)c2)c1 1.69, CC(C1CC2CCC1C2)n1c(-c2ccsc2)n[nH]c1=S (stereo not given) 1.42, COc1ccccc1C(=O)Nc1cccc(NC(=O)c2ccccc2)c1 1.79, COc1ccccc1NC(=O)c1cccc(NC(=O)CC2CCCC2)c1 1.81, Cc1cccc(C(=O)Nc2cccc(NC(=O)c3ccc(Cl)cc3)c2)c1 1.77, O=C(Nc1cccc(NC(=O)c2ccc(Cl)cc2)c1)c1ccccc1 1.31, CCOc1ccccc1C(=O)Nc1cccc(NC(=O)c2ccccc2OC)c1 1.66, Cc1cccc(C(=O)Nc2cccc(NC(=O)c3ccc(N(C)C)cc3)c2)c1 1.77, Cc1cccc(C(=O)Nc2cccc(NC(=O)c3ccncc3)c2)c1 1.68, Cc1cccc(C(=O)Nc2cccc(NC(=O)c3cccc(Cl)c3)c2)c1 1.62, COc1ccccc1NC(=O)c1cccc(NC(=O)C2CCCC2)c1 1.82, CC(C)n1c(-c2ccco2)n[nH]c1=S 1.42, CCOc1ccccc1NC(=O)c1cccc(NC(=O)c2ccccc2C(F)(F)F)c1 1.79, CCOc1ccccc1NC(=O)c1cccc(NC(=O)c2ccc(Cl)cc2)c1 1.86, CCOc1ccccc1NC(=O)c1cccc(NC(=O)C2CCCC2)c1 1.63, CC(C1CC2CCC1C2)n1c(-c2ccccc2)n[nH]c1=S (stereo not given) 1.46, O=C(Nc1cccc(NC(=O)c2ccc(F)cc2)c1)c1ccccc1 1.7, COc1ccccc1C(=O)Nc1cccc(NC(=O)c2ccccc2C(C)C)c1 1.72, O=C(Nc1cccc(NC(=O)c2ccccn2)c1)c1ccccc1 1.67, CCOc1ccccc1NC(=O)c1cccc(NC(=O)c2cccc(C)c2)c1 1.76, COc1ccccc1C(=O)Nc1cccc(NC(=O)c2cccc(C)c2)c1 1.71, CCOc1ccccc1NC(=O)c1cccc(NC(=O)C(C)(C)C)c1 1.83
